# PubChem BioAssay
# Calls of active or inactive are those of the source. Unless noted, how the calls were made is not given here.
# Tests used:
# [1] = compound effects on lung adenocarcinoma cell viability – A549, calcein-AM fluorescence, 48 h, basal, profiling panel (AID 1162); settings: higher = more signal; further: test concentration not given here
# [2] = compound effects on differentiated 3T3-L1 adipocyte viability – cell-based, 3T3-L1 adipocytes, calcein-AM fluorescence, 48 h, basal, profiling panel (AID 1163); settings: 3T3-L1 adipocytes viability, higher = more signal; further: test concentration not given here
# [3] = compound effects on hepatocellular carcinoma cell viability – HepG2, calcein-AM fluorescence, 48 h, basal, profiling panel (AID 1164); settings: higher = more signal; further: test concentration not given here
# [4] = compound effects on multiple myeloma cell viability – MM1S, calcein-AM fluorescence, 48 h, basal, profiling panel (AID 1165); settings: higher = more signal;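 further: viability of MM1S multiple myeloma cells under basal unstimulated conditions; test concentration not given here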
# [5] = calcein-AM signal in unstimulated myeloma cells – cell-based, calcein-AM fluorescence, 48 h, PK04 Diversity Set, profiling panel (AID 1166); settings: RPMI8226 myeloma viability, higher = more signal;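 further: cells grown under basal conditions without added stimulus; test concentration not given here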
# [6] = JC-1 mitochondrial signal, unstimulated HepG2 cells – cell-based, JC-1 fluorescence, 24 h, 100 nL compound, profiling panel (AID 1167); settings: HepG2 mitochondrial potential, higher = more signal; further: test concentration not given here
# [7] = JC-1 mitochondrial signal, unstimulated adipocytes – cell-based, JC-1 fluorescence, 3T3-L1 adipocytes, 24 h, 100 nL compound, profiling panel (AID 1168); settings: JC-1 mitochondrial fluorescence, higher = more signal, called active from +8 up or from −8 down; further: test concentration not given here
# [8] = JC-1 mitochondrial signal, unstimulated myeloma cells – cell-based, JC-1 fluorescence, RPMI8226, 24 h, 100 nL compound, profiling panel (AID 1169); settings: JC-1 mitochondrial potential fluorescence, higher = more signal; further: test concentration not given here
# [9] = JC-1 mitochondrial signal, unstimulated MM1S myeloma – cell-based, JC-1 fluorescence, 24 h, 100 nL compound, profiling panel (AID 1170); settings: MM1S mitochondrial potential, higher = more signal; further: test concentration not given here
# [10] = resazurin metabolic signal in A549 cells – cell-based, resazurin fluorescence, 24 h, PK04 Diversity Set, profiling panel (AID 1171); settings: A549 viability, higher = more signal, called active from +8 up or from −8 down; further: test concentration not given here
# [11] = resazurin metabolic signal in HepG2 cells – cell-based, resazurin fluorescence, 24 h, PK04 Diversity Set, profiling panel (AID 1172); settings: HepG2 viability, higher = more signal; further: test concentration not given here
# [12] = budding yeast growth changes without added modifier – OD600, strain BY4716, 24 h, basal condition, primary screen (AID 1173); settings: S. cerevisiae BY4716 growth, OD600, 24 h; higher = more signal, called active from +8 up or from −8 down
# [13] = viability profiling in MM1S myeloma cells – cell-based, resazurin fluorescence, basal, 24 h, PK04 Diversity Set, profiling panel (AID 1174); settings: higher = more signal, called active from +8 up or from −8 down; further: test concentration not given here
# [14] = molecular target: Dihydroorotate dehydrogenase (quinone), mitochondrial (Plasmodium falciparum (isolate 3D7)) (UniProt Q08210); experiment: inhibition of P. falciparum DHODH – biochemical, C-terminal His tag, absorbance 600 nm, primary screen (AID 1175); settings: PfDHODH enzyme, DCIP absorbance 600 nm; higher = more signal, called active from +8 up or from −8 down;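 further: recombinant parasite enzyme with a five histidine tag at its C terminus; test concentration not given here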
# [15] = inhibition of PAO1 biofilm formation – strain PAO1, LB-PBS medium, absorbance 600 nm, primary screen (AID 1176); further: test concentration not given here; settings: P. aeruginosa PAO1 growth/biofilm, A600, 12 h; higher = more signal
# [16] = growth modulation of vineyard yeast isolate – strain RM11-1a, OD600, basal, 24 h, primary screen (AID 1177);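 further: cultures grown under basal conditions with no added stressor; test concentration not given here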; settings: S. cerevisiae RM11-1a growth, OD600, 24 h; higher = more signal, called active from +8 up or from −8 down
# [17] = growth of efflux-deficient E. coli DRC39 – strain DRC39, OD650, 24 h, E. coli filamentation inducers, primary screen (AID 1178);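 further: growth measured as culture turbidity by optical density at 650 nm; test concentration not given here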; settings: E. coli DRC39 acrAB, higher = more signal, called active from +8 up or from −8 down
# [18] = growth of efflux-deficient E. coli DRC39 – strain DRC39, OD650, 48 h, E. coli filamentation inducers, primary screen (AID 1179);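 further: screen aims at cell division blockers that make cells filament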; settings: E. coli DRC39 delta-acrAB growth, higher = more signal, called active from +8 up or from −8 down
# [19] = viability profiling in RPMI8226 myeloma cells – cell-based, resazurin fluorescence, basal, 24 h, PK04 Diversity Set, profiling panel (AID 1180); settings: higher = more signal;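 further: RPMI8826 multiple myeloma cell line at 5000 cells per well; test concentration not given here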
# [20] = molecular target: E3 ubiquitin-protein ligase XIAP (Homo sapiens) (UniProt P98170); experiment: small molecules binding XIAP protein – biophysical, small-molecule microarray, fluorescence 635 nm, primary screen (AID 1181); settings: higher = more signal;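 further: score merges 667 nm emission and signal to noise over triplicate slides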
# Sequence of E3 ubiquitin-protein ligase XIAP (Homo sapiens) (P98170 whole entry, looked up): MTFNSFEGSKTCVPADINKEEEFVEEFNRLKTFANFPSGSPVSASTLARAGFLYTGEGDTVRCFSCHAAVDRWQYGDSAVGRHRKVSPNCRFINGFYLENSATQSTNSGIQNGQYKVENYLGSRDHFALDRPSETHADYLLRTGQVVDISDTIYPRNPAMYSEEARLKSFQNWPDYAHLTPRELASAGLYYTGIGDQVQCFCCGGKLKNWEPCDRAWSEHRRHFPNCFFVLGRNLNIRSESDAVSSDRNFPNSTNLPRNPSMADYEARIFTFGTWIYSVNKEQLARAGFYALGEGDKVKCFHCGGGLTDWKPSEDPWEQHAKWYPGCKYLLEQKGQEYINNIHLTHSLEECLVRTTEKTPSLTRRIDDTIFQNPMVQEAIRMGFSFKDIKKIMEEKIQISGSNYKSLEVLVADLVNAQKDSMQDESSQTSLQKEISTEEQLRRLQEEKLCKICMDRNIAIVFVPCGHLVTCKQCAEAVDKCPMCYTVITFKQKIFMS
# Sequence of Dihydroorotate dehydrogenase (quinone), mitochondrial (Plasmodium falciparum (isolate 3D7)) (Q08210 whole entry, looked up): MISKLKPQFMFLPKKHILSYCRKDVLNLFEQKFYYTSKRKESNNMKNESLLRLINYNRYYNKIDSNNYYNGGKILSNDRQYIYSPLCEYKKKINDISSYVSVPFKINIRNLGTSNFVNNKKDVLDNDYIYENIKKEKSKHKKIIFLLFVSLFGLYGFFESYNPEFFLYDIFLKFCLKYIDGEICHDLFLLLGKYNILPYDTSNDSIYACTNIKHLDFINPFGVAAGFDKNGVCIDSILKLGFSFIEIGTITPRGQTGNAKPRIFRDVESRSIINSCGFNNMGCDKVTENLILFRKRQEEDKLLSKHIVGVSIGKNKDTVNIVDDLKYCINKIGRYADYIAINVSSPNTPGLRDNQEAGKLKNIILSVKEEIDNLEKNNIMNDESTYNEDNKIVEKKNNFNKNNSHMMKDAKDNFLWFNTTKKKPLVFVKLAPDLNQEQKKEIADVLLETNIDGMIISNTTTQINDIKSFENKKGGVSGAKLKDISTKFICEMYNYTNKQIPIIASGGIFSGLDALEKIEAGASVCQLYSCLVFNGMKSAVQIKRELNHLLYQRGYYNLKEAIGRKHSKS
SMILES,z-score [1],z-score [2],z-score [3],z-score [4],z-score [5],z-score [6],z-score [7],z-score [8],z-score [9],z-score [10],z-score [11],z-score [12],z-score [13],composite z-score [14],z-score [15],z-score [16],z-score [17],z-score [18],z-score [19],composite z-score [20]
O=C1O[C@@H](c2ccccc2)[C@@H](c2ccccc2)N2[C@@H](c3ccc(OCCO)cc3)[C@]3(C(=O)Nc4ccc(C#CC5=CCCCC5)cc43)[C@@H](C(=O)Nc3nc4ccccc4s3)[C@H]12,0.583,0.0884,0.803,-1.69,-2.18,-3.08,-0.395 (inactive),-1.12,-1.92,-1.27 (inactive),-0.533,1.46 (inactive),-1.21 (inactive),-4.05 (inactive),3.52 (inactive),2.53 (inactive),-0.304 (inactive),0.141 (inactive),-1,-0.339
C=CCNC(=O)[C@H]1[C@@H]2C(=O)O[C@@H](c3ccccc3)[C@@H](c3ccccc3)N2[C@@H](c2ccc(OCCO)cc2)[C@]12C(=O)N(C(=O)OCCOC)c1ccc(C#CCNC(N)=O)cc12,0.0935,-0.585,0.854,0.952,1.27,0.0391,0.668 (inactive),-0.596,-0.919,-0.226 (inactive),0.263,1.88 (inactive),0.31 (inactive),-0.193 (inactive),1.45 (inactive),3.01 (inactive),1.45 (inactive),1.24 (inactive),1.09,0.0313
O=C1O[C@H](c2ccccc2)[C@H](c2ccccc2)N2[C@H]1[C@@H](C(=O)Nc1nc3ccccc3s1)[C@]1(C(=O)Nc3ccccc31)[C@H]2c1ccccc1OCCO,-1.59,0.842,-1.97,-1.61,-3.67,-2.27,4.1 (inactive),-1.16,-1.37,-2.35 (inactive),0.551,0.448 (inactive),-1.93 (inactive),0.386 (inactive),2.76 (inactive),2.72 (inactive),-0.0179 (inactive),-0.145 (inactive),-3.31,-0.128
COC(=O)C1=CC(c2ccc(CO)cc2)=CC(C2CC2)N(Cc2cc3c(cc2Br)OCO3)C=C1C(=O)OC (stereo not given),-0.0232,0.679,0.522,-0.785,-2.39,0.733,0.278 (inactive),-0.563,-1.34,-1.15 (inactive),-0.0995,-3.02 (inactive),-1.42 (inactive),-4.43 (inactive),0.158 (inactive),-0.069 (inactive),0.164 (inactive),-0.0391 (inactive),-1.25,0.172
CC1CC/C=C\[C@H]2OC34C=CCN(C(C)C)C(=O)[C@H]3N(C(C)CO)C(=O)[C@@H]4C2C(=O)O1 (stereo not given in full),-0.784,0.534,0.517,-0.245,0.819,0.674,0.164 (inactive),0.851,-0.869,0.574 (inactive),0.741,0.306 (inactive),1.05 (inactive),-0.0766 (inactive),2.9 (inactive),0.477 (inactive),0.355 (inactive),0.553 (inactive),0.832,0.0345
O=C1C2C=CC(C(O)C(c3ccccc3)c3ccccc3)N(Nc3ccccc3F)C2C(=O)N1c1ccccc1 (stereo not given),-0.486,-0.368,0.355,-1.33,-0.0284,-1.7,-1.3 (inactive),0.284,-0.73,-0.021 (inactive),-0.353,-0.704 (inactive),-0.813 (inactive),1.68 (inactive),0.34 (inactive),1.52 (inactive),-0.872 (inactive),-0.82 (inactive),-1.32,0.0617
CCCCC=C[C@@H](NC(=O)C(C)(C)C)c1ccccc1,-2.66,-0.688,-5.19,-3.26,-4.72,-4.78,-0.576 (inactive),-0.895,-2.82,-0.938 (inactive),-1.12,2.43 (inactive),-2.58 (inactive),0.507 (inactive),0.563 (inactive),2.07 (inactive),-0.275 (inactive),-0.0819 (inactive),-3.59,-0.0095
[N-]=[N+]=NCc1ccccc1[C@H]1OC(c2ccc(OCCCO)cc2)=N[C@@]1(Cc1ccccc1N=[N+]=[N-])C(=O)N1CCOCC1,-0.612,-0.182,-0.659,-2.69,-3.44,-1.26,-0.866 (inactive),-1.11,-2.14,-0.772 (inactive),-0.317,-0.783 (inactive),-2.46 (inactive),1.03 (inactive),0.438 (inactive),1.43 (inactive),-0.33 (inactive),-0.799 (inactive),-2.58,0.122
N#Cc1ccc(NN2C(C(O)c3ccc(B(O)O)cc3)C=CC3CN(c4ccccc4)C(=O)C32)cc1 (stereo not given),0.222,-0.463,-0.35,-0.104,-1.29,-2.14,-0.643 (inactive),-0.0762,-0.696,0.238 (inactive),-0.595,-15.4 (active),-1.25 (inactive),-0.883 (inactive),0.475 (inactive),1.56 (inactive),0.898 (inactive),0.934 (inactive),-0.662,-0.0917
